“And” between values parts separate entries of the source, which are not always exact repeats. Equal entries are not always repeated. Screen size: about 350,000 compounds; about 31,000 (8.9%) were called active. About 15% were inconclusive and are not listed. The call rests on the fitted dose curve; in most records, active means well fitted inhibition curve with a large enough effect; inconclusive means small, poorly fitted or top-dose-only effect; inactive means no such curve, though single readings can be large or run the other way. The list comes from a sample in which actives are over-represented; it also holds similar structures and randomly drawn compounds. More than one record can exist for a structure, and the calls need not agree.
What follows are molecules tested against Histone-lysine N-methyltransferase EHMT2 (Homo sapiens) (UniProt Q96KQ7) (assay: qHTS Assay for Inhibitors of Histone Lysine Methyltransferase G9a). Details: G9a H3K9 monomethylation, AlphaScreen, 2 h; series mostly up to 59 µM.
Summary of the method: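 Quantitative HTS format: methyltransferase activity on a biotin-tagged H3K9 peptide is measured by AlphaScreen, using a rabbit anti-monomethyl-H3K9 antibody with streptavidin donor and anti-IgG acceptor beads. Final levels are 20 nM enzyme, 500 nM peptide, 20 uM SAM; 2 h RT.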
Further: nearly all actives have a fitted effect of over 75% in size.
On the % scale 0 is the no-effect control and ±100 the full control effect; potency means the concentration at half of the fitted maximal effect.

Chain of Histone-lysine N-methyltransferase EHMT2 (Homo sapiens) (Q96KQ7 913-1193 limits assumed): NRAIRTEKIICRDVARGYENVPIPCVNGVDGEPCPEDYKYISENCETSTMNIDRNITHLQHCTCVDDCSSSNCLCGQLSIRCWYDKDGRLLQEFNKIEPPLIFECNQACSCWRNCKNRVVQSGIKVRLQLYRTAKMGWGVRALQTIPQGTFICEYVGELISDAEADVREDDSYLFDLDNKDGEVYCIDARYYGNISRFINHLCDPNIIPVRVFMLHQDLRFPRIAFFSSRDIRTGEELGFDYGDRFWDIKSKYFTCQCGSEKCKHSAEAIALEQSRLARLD

Potency, active:
CCCCOc1ccc(Cl)cc1CSc1nncn1N 7.08 µM
COc1ccc2c(c1)cc1n2CCN=C1NN 39.8 µM
CCN1/C(=C\c2ccc3ccccc3[n+]2CC)Sc2cc(C)ccc21 22.4 µM
CCN1CCN(CCNC(=O)c2ccc(/C=C3/Sc4ccccc4N(Cc4cccc(C)c4)C3=O)cc2)CC1 44.7 µM
N#CC1=C(N)N(c2ccc(F)cc2)C(=O)C1 39.8 µM
COc1ccc(N2CCN(C(=O)c3cccs3)CC2)cc1 50.1 µM
Clc1ccc(CN2CCCCCC2)cc1Cl 22.4 µM

Potency, inactive:
CN(CC(=O)Nc1c(Cl)cccc1Cl)C(=O)CC1OC(=O)c2ccccc21 (stereo unspecified)
CCOC(=O)c1cccc(NC(=O)Cn2cnc3nc4c(cc3c2=O)CCCC4)c1
O=[N+]([O-])c1ccc(N2CCSCC2)cc1O
Cc1ccc(-c2onc(C)c2C)cc1S(=O)(=O)Nc1ccccn1
COc1ccccc1-c1nnc(SCC(N)=O)o1
COc1cccc(CNC(=O)Cc2csc3nc(-c4ccccc4)cn23)c1
CCc1ccc2c(c1)C(c1ccc([N+](=O)[O-])cc1)=NNC(c1ccccc1)=N2
CS(=O)(=O)c1ccc(-c2nnc(NC(=O)c3ccc4c(c3)OCCO4)o2)cc1
Cc1ccc(OCC(=O)NCCCNC(=O)c2ccco2)cc1C
COc1ccc(CNC(=O)c2cc3c(=O)[nH]c4ccccc4c3s2)cc1
COc1cccc(CNCc2c(C(=O)O)n(Cc3ccc(C)cc3)c3cc(C)ccc23)c1OC
CCOC(=O)c1ccc(NC(=O)CCS(=O)(=O)c2ccc(C)cc2)cc1
Cc1ccc(C(=O)CSc2nc(-c3ccccc3)nc3c2CCCC3)c(C)c1
Cc1cccc(C(=O)NNC(=O)c2cccc([N+](=O)[O-])c2)c1
O=C(CCCn1c(SCC(=O)c2ccc(F)cc2)nc2ccccc2c1=O)NCc1ccco1
Cc1ccc(CN2C(=O)SC(Nc3ccccc3)C2=O)cc1 (stereo unspecified)
CCOc1cc(/C=N/NC(=O)c2cc(-c3ccccc3)nc3ccccc23)ccc1O
COC(=O)c1ccccc1NC(=O)c1cc(-c2ccccc2O)no1
CCc1nnc2c3ccccc3nc(N3CCN(c4ccc(C)cc4C)CC3)n12
O=C(CSc1nccn1Cc1ccc(Cl)cc1)NCc1ccccc1

Potency, inactive and 14.1 µM (active):
CC1=C(C/C=C(\C)CCCC(C)CCCC(C)CCCC(C)C)C(=O)c2ccccc2C1=O (stereo unspecified)

activity, negative = inhibition, inactive:
Cc1cc(OC(C)C(=O)NC2CC(C)(C)NC(C)(C)C2)c2c(C)cc(=O)oc2c1 (stereo unspecified) 15.6% [at 102 µM]
CC(=NCc1ccco1)c1c(C(F)(F)F)[nH]n(-c2nc3ccccc3s2)c1=O 1.72% [at 12.7 µM]
Cc1csc2nc(COC(=O)c3ccc(NC(=O)COc4ccccc4F)cc3)cc(=O)n12 6.31% [at 12.7 µM]

Reference: PubChem BioAssay AID504332 (National Center for Advancing Translational Sciences (NCATS), 2011)
